Laboratory results as given in PubChem BioAssay AID1159580 (chemical genetic matrix, 2015).
The whole screen tested about 5,500 compounds, of which about 2,000 (36%) were called active. Not shown: some 18% with an inconclusive outcome. No stated cut-off is given here; in the data, active means normalized growth mostly below about 0.91 (no sharp cut-off); inconclusive means no clear call, values can overlap the other calls; inactive means mostly above about 0.92. The list shows a part of the results.

Assay: chemical genetic growth profiling, strain panel (AID 1159580);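 further: tested at 20 µM; growth read once vehicle control cultures reached saturation at 30 °C; 1 = growth at the plate median or of vehicle wells; lower values mean less growth of the strain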
Details: S. cerevisiae deletion strains, growth OD

Measured: normalized growth

Cc1ccc(-c2nn[nH]n2)cc1Cl
inactive: locus YAL013W, strain DEP1, active compounds read low 0.965 | locus YBR229C, strain ROT2, active compounds read low 0.963 | locus YDL101C, strain DUN1, active compounds read low 0.985 | locus YDL134C, strain PPH21, active compounds read low 0.997 | locus YDR150W, strain NUM1, active compounds read low 0.935 | locus YEL061C, strain CIN8, active compounds read low 0.983 | locus YGR078C, strain PAC10, active compounds read low 0.967 | locus YGR229C, strain SMI1, active compounds read low 0.984 | locus YHR030C, strain SLT2, active compounds read low 1 | locus YHR087W, strain rtc3, active compounds read low 0.975 | locus YJR043C, strain POL32, active compounds read low 0.932 | locus YJR075W, strain HOC1, active compounds read low 0.966 | locus YLR039C, strain RIC1, active compounds read low 1 | locus YLR058C, strain SHM2 (second series), active compounds read low 0.962 | locus YLR085C, strain ARP6, active compounds read low 1 | locus YLR262C, strain YPT6, active compounds read low 1 | locus YML094W, strain GIM5, active compounds read low 1 | locus YMR219W, strain ESC1, active compounds read low 0.97 | locus YMR263W, strain SAP30, active compounds read low 0.933 | locus YNL153C, strain GIM3, active compounds read low 0.969 | locus YNL298W, strain CLA4 (second series), active compounds read low 1.02 | locus YNL322C, strain KRE1, active compounds read low 0.947 | locus YNR030W, strain Alg12, active compounds read low 1 | locus YOL006C, strain TOP1, active compounds read low 1.07 | locus YPL055C, strain LGE1, active compounds read low 0.944 | locus YPL241C, strain CIN2, active compounds read low 1.12 | locus YPR135W, strain CTF4, active compounds read low 1.03
